NALP3 yeast inh – inhibitors of NALP3 inflammasome in yeast | Yeast reconstituted NLRP3/ASC/caspase-1, beta-gal luminescence, 24 h | hit rate 0.39% among 330,000 | inhibition, % at 10 µM;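 active = inhibition of 50% or more; inactive = inhibition below 50%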
PfHsp90 set2 – growth inhibition of yeast expressing Plasmodium Hsp90; S. cerevisiae expressing PfHsp90, BacTiter-Glo ATP, 48 h; yeast lacking PDR1 and PDR3 efflux regulators; inhibition, % at 9.4 µM; hit rate 0.32% among 310,000; AID 504621;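 active = every replicate shows inhibition above about 80%, whatever the replicate mean, limit read from the data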
tim10-1 inh – inhibits growth of tim10-1 mutant yeast | inhibition, % at 20 µM | AID 463190 | S. cerevisiae tim10-1 ts strain growth, BacTiter-Glo, 24 h | hit rate 2.2% among 330,000;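 active = inhibition of at least 40%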;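 note: mutant grown at 25 °C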
SKKanGAS inh – blocks kanamycin growth of S. pyogenes SKKanGAS strain; BacTiter-Glo, 6 h; inhibition, % at 7.5 µM; hit rate 1.3% among 300,000; AID 1662;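 active = mean replicate score, as percent of positive control median, at least 50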;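 note: strain carries kanamycin resistance gene driven by streptokinase promoter and grows in 40 µg/ml kanamycin; loss of luminescence reflects streptokinase promoter inhibition or plain growth inhibition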
tim23-1 inh – inhibits growth of tim23-1 mutant yeast; S. cerevisiae tim23-1 growth, BacTiter-Glo luminescence, 24 h; inhibition, % at 20 µM; hit rate 1.3% among 330,000; AID 463212;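 active = growth inhibition of the mutant yeast at or above 50%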;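 note: temperature-sensitive mutant grown at 25 °C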
TIM10 inh – inhibits growth of TIM10 yeast strain; inhibition, % at 10 µM; S. cerevisiae TIM10 strain growth, BacTiter-Glo luminescence, 24 h; hit rate 1.4% among 330,000;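 active = inhibition of 40% or more at the single tested concentration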;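 note: wild-type TIM10 isogenic control strain grown at permissive 25 °C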
tim10-1 conf – tim10-1 yeast growth inhibition, confirmed; hit rate 56% among 7,400; inhibition, % at 20 µM; AID 463213; shares compounds with tim10-1 inh; S. cerevisiae tim10-1 ts strain growth, BacTiter-Glo, 24 h;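 active = inhibition of yeast growth at or above a set limit in either of two repeat tests at 20 µM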;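 note: tim10-1 mutant grown at permissive 25 °C to find synthetic lethal compounds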
tim10 confirm – confirmation of TIM10 yeast growth inhibitors | shares compounds with TIM10 inh | S. cerevisiae tim10 strain growth, BacTiter-Glo luminescence, 24 h | inhibition, % at 10 µM | hit rate 63% among 4,600 | AID 463215;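 active = inhibition of yeast growth at or above a set limit in either of two replicates at 10 µM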; note: this counterscreen used the strain with wild-type TIM10
Each line names hits and unclear results; the compound was inactive in the other large screens (follow-up assays come after a bar, where shown). Hits are enriched below; roughly 4.6% of the tested compounds scored in any of these assays.

CCc1c(C)c2c(C)nn(-c3ccccc3)c2oc1=O	tim10-1 inh 55, TIM10 inh 42 | tim10-1 conf 54 | tim10 confirm inactive
O=C1Nc2ccccc2/C1=C/c1cccnc1	tim10-1 inh 49.0, TIM10 inh 51.2 | tim10-1 conf 35.5 | tim10 confirm 31.6
Cc1ccc(-c2cc(C(=O)N3CCN(c4ncccn4)CC3)c3ccccc3n2)cc1	tim10-1 inh 45, TIM10 inh 44 | tim10-1 conf inactive | tim10 confirm inactive
Cc1ccc2nc(NC(=O)c3ccc(Cn4cc(Cl)cn4)o3)sc2c1	tim10-1 inh 46, TIM10 inh 51 | tim10-1 conf inactive | tim10 confirm 33
COc1cccc(NC(=S)Nc2cc(C)cc(C)n2)c1	none
CC1CC(C)CN(c2ccc(C(=O)NCc3ccc4c(c3)OCO4)cc2[N+](=O)[O-])C1 (stereo not drawn)	none
Cc1cccc(C(=O)Nc2cccc(Br)c2)c1[N+](=O)[O-]	tim10-1 inh 57.7, TIM10 inh 64.9 | tim10-1 conf 54.0 | tim10 confirm 50.5
O=C(C#Cc1ccccc1)c1ccc([N+](=O)[O-])cc1	PfHsp90 set2 101, tim10-1 inh 43, TIM10 inh 55 | tim10-1 conf inactive | tim10 confirm inactive
CCOc1ccc(CCNC(=O)CN2C(=O)NC(CCSC)C2=O)cc1OCC (stereo not drawn)	none
CCCn1cnc2cc(NCc3ccc(Br)cc3)ccc21	tim10-1 inh 42.7, TIM10 inh 51.6 | tim10-1 conf inactive | tim10 confirm 50.2
COc1cc(C(=O)n2cnc3ccccc32)c([N+](=O)[O-])cc1OC	none
Cc1ccc(NC(=O)CN2CCCN(S(=O)(=O)c3ccc(Br)s3)CC2)cc1	tim10-1 inh 44, TIM10 inh 42 | tim10-1 conf 32 | tim10 confirm inactive
O=C(CSCC(=O)OCn1nnc2ccccc2c1=O)Nc1ccc(Cl)cc1	tim10-1 inh 61.7, TIM10 inh 51.3 | tim10-1 conf 54.9 | tim10 confirm inactive
CC(C)CCNc1nc2c(c(=O)n(Cc3cccc(F)c3)c(=O)n2C)n1C	tim10-1 inh 47, TIM10 inh 46 | tim10-1 conf inactive | tim10 confirm 34
Cc1nc(C)c(-c2csc(Nc3ccc(F)cc3)n2)s1	tim10-1 inh 48, TIM10 inh 51 (no result: PfHsp90 set2) | tim10-1 conf 43 | tim10 confirm 44
O=c1cc(-c2ccccc2)n(S(=O)(=O)c2ccc3ccccc3c2)o1	tim10-1 inh 42.3, TIM10 inh 63.7 | tim10-1 conf 36.9 | tim10 confirm 44.4
O=C(COC(=O)CC1CCCCC1)Nc1c(Cl)cccc1Cl	none (no result: SKKanGAS inh)
Oc1ccccc1-c1nc(NCC2CCCO2)c2ccccc2n1 (stereo not drawn)	tim10-1 inh 55.6, TIM10 inh 60.6 | tim10-1 conf 40.5 | tim10 confirm inactive
COc1ccc(C(C)(C)C)cc1NC(=O)COC(=O)c1ccc([N+](=O)[O-])o1	tim10-1 inh 53 | tim10-1 conf inactive | tim10 confirm 92
COc1cc2c(cc1OC)C(c1cc(Br)ccc1F)N(C(=O)CCl)CC2 (stereo not drawn)	tim10-1 inh 42, TIM10 inh 45 | tim10-1 conf 40 | tim10 confirm 43
CC(=O)c1ccc(N2CCN(S(=O)(=O)c3ccc4c5c3CC(=O)N5CC(C)S4)CC2)cc1 (stereo not drawn)	none
C=CC[C@]12CC=CC(=O)[C@@]1(O)O[C@H](c1ccc(OC)c(OC)c1)[C@H]2C	tim10-1 inh 50, TIM10 inh 42 (no result: PfHsp90 set2) | tim10-1 conf 38 | tim10 confirm 43
c1csc(-c2nc3c4ccccc4c4ccccc4c3[nH]2)c1	tim10-1 inh 41, TIM10 inh 58 (no result: PfHsp90 set2) | tim10-1 conf inactive | tim10 confirm inactive
CCOC(=O)c1cnn(C)c1NC(=O)c1ccc([N+](=O)[O-])cc1	none
N/C(=N\OC(=O)c1ccc(Cl)c(Cl)c1)c1cccnc1	tim10-1 inh 60.2, TIM10 inh 71.8 | tim10-1 conf 47.2 | tim10 confirm 75.5
O=C(N/N=C/c1ccc(O)c(O)c1)NC12CC3CC(CC(C3)C1)C2	none
COC(=O)c1ccc(COC(=O)C(CCSC)NC(=O)COc2ccccc2)cc1 (stereo not drawn)	none
COc1ccc(NC(=O)CN(C)C(=O)c2ccc(NS(=O)(=O)c3ccc(F)cc3)cc2)cc1	none (no result: PfHsp90 set2)
O=C(Cc1cccs1)Nc1nc(-c2ccc(F)cc2F)cs1	tim10-1 inh 41.0, TIM10 inh 52.4 | tim10-1 conf 34.5 | tim10 confirm 41.3
COc1ccc(/C=C2\CCc3ccccc3C2=O)cc1Cn1cccn1	tim10-1 inh 43, TIM10 inh 42 (no result: PfHsp90 set2) | tim10-1 conf 40 | tim10 confirm inactive
O=C(COC(=O)/C=C/c1ccc(Cl)cc1Cl)NCc1ccco1	none (no result: PfHsp90 set2)
S=C(Nc1ccc(Br)cc1)N1CCN(c2ccccn2)CC1	none
CC(C)(C)c1cc(C(=O)N/N=C/c2ccc(F)cc2)n(-c2ccccc2)n1	tim10-1 inh 51, TIM10 inh 45 | tim10-1 conf 34 | tim10 confirm inactive
CC(Cc1cccnc1)NC(=O)c1cc(COc2ccc(F)cc2Cl)on1 (stereo not drawn)	none
CC(C)(C)OC(=O)N[C@@H](Cc1ccccc1)c1nnc(S(=O)(=O)Cc2ccccc2)o1	tim10-1 inh 73, TIM10 inh 59 (no result: PfHsp90 set2, SKKanGAS inh) | tim10-1 conf 55 | tim10 confirm 46
COc1ccc(CC(=O)NNS(=O)(=O)c2ccc([N+](=O)[O-])cc2)cc1OC	none
O=C(Oc1ccc(Br)cc1C(=S)N1CCCC1)c1ccccc1Cl	none
CCOc1ccc(-c2nnc3ccc(SC(C)C)nn23)cc1	tim10-1 inh 47.8, SKKanGAS inh 56.9, TIM10 inh 41.5 | tim10-1 conf 44.6 | tim10 confirm 51.2
CCOc1ncccc1C(=O)Nc1c(C)n(C)n(-c2ccccc2)c1=O	none
O=C(CSc1n[nH]c(-c2ccccc2F)n1)NCC(=O)Nc1ccc(F)c(F)c1F	none (no result: PfHsp90 set2)
O=C(NCc1ccccc1)c1cc[n+](Cc2ccccc2)cc1	none
S=c1[nH]nc(COc2ccccc2)n1/N=C/c1ccccc1Cl	none
C=C1C(=O)O[C@@H]2[C@H]3O[C@]3(C)CC/C=C(\C)CC[C@@H]12	tim10-1 inh 54, TIM10 inh 49 (no result: SKKanGAS inh) | tim10-1 conf 38 | tim10 confirm 53
CN(C)c1ccc(NC2=C(Cl)C(=O)c3ccccc3C2=O)cc1	tim10-1 inh 61.9, TIM10 inh 68.1 (no result: SKKanGAS inh) | tim10-1 conf 63.2 | tim10 confirm 60.0
Cn1c(N2CCN(S(=O)(=O)c3ccc(F)cc3)CC2)nc2ccccc21	none
